This passage reports inhibition results from PubChem BioAssay AID1376 (SRMLSC, 2008).

Out of some 220,000 compounds screened, about 530 (0.24%) were called active. The full list was thinned out, with actives kept by preference. Entries with a potency or affinity are not part of this list. Values without a mark were called inactive. Rule as the data show it: active = inhibition above about 13%; inconclusive = no clear call, values can overlap the other calls; inactive = below that.

Sequence of Bifunctional protein GlmU (Mycobacterium tuberculosis (strain ATCC 25618 / H37Rv)) (P9WMN3 whole entry, looked up): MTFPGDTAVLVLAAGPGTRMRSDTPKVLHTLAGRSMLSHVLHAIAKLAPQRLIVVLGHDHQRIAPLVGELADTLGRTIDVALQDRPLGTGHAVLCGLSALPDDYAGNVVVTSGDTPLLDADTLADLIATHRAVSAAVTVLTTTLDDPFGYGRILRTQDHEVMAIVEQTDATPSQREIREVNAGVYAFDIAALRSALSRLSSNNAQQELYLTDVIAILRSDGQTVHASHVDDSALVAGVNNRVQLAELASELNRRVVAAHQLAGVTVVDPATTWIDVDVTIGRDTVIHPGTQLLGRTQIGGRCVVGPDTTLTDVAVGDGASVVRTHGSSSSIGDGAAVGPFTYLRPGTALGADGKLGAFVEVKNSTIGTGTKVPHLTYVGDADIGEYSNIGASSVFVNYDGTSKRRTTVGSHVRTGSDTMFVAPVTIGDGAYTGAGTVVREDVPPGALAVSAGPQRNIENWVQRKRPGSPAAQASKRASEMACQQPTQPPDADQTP

The test concerns the target Bifunctional protein GlmU (Mycobacterium tuberculosis (strain ATCC 25618 / H37Rv)) (UniProt P9WMN3). As to the kind of experiment: inhibition of mycobacterial GlmU enzyme – biochemical, glucosamine-1-phosphate acetyltransferase (AID 1376).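 Also: 0% = complete reaction with vehicle and 100% = reaction without substrate.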 The conditions noted are these: M. tuberculosis GlmU acetyltransferase enzyme assay; active compounds read high;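 tested at 30 µM in the primary screen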.
`CCOc1ccc(NC(=O)CSc2n[nH]c(N)n2)c([N+](=O)[O-])c1`: the inhibition was 0.6%.

In the case of `Cc1ccc(S(=O)(=O)c2cc(O)ccc2O)cc1C`, the inhibition was 5.34%.

Regarding `CCCC(c1nnnn1CCc1ccccc1)N1CCN(C(=O)c2ccco2)CC1` (stereo not given), the inhibition was 5.26%.

On to `Cn1cccc1/C=C1\SC(=S)N(NC(=O)c2ccccc2O)C1=O`, for which the inhibition is 0.05%.

For `CC(=O)NNC(=O)c1cc2sccc2s1`, the inhibition is 0.49%.

As to `Cc1ccccc1C(=O)NNC(=S)NC(=O)c1cccnc1`, the inhibition was 4.43%.

Consider `O=C1CCN(S(=O)(=O)c2ccccc2)CCN1CCOCc1ccc(F)cc1`, for which the inhibition is -0.16%.

As to `CCN(CC)S(=O)(=O)c1cc(NS(=O)(=O)c2cc(Cl)ccc2Cl)ccc1C`, the inhibition was 3.03%.

With `Cc1ccc(C(=O)NC(C)CCc2ccccc2)cc1[N+](=O)[O-]` (stereo not given), the inhibition was 3.64%.

For the compound `Clc1nssc1=Nc1ccccc1`, the inhibition was 14.6% (active).

Regarding `COC1=CC(=O)C(O)=C(CCCCCCC/C=C/CCCCCCCC2=C(O)C(=O)C=C(OC)C2=O)C1=O`, the inhibition is 14.3% (active).

For `COc1ccc2cc3cc(C(=O)NCCCN4CCc5ccccc5C4)sc3nc2c1`, the inhibition was -12.5%.

For the compound `CC1=C(C/C(C)=C/c2ccccc2)/C(=C/CO)[C@H](O)[C@](C)(O)C12CC2`, the inhibition was 13.9% (active).

For the compound `COC(=O)c1ccccc1NC(=O)N1CCN(c2ccccc2)CC1`, the inhibition is -3.35%.

Consider `O=C(N/N=C/c1ccc(-c2cccc([N+](=O)[O-])c2)o1)c1ccccc1O`, for which the inhibition was 0.51%.

Take `CC12CC(NC(=O)N1c1ccc(C(=O)N3CCN(c4ccc(F)cc4)CC3)cc1)c1ccccc1O2` (stereo not given): the inhibition was -2.33%.

As to `CCOc1ccccc1Cn1c(=O)sc2ccccc21`, the inhibition was -0.39%.

Consider `CCOc1cc(/C=N/N=C2/NC(=O)C(CC(=O)O)S2)ccc1OS(=O)(=O)c1ccc(C)cc1` (stereo not given), for which the inhibition was 13.1% (active).

For `O=C(NCCO)c1ccc2nc(-c3ccco3)c(-c3ccco3)nc2c1`, the inhibition is 5.04%.

Take `CCCc1ccc(C(=O)NNC(=O)c2ccc(Cl)cc2)cc1`: the inhibition was 17.1% (active).

With `CC(=O)c1ccc(C)cc1OC(=O)c1cccc(F)c1`, the inhibition was 3.37%.

Turning to `Cc1[nH]n(-c2ccccc2)c(=O)c1CCO`, the inhibition is -5.63%.

On to `CC1=C/C(=N\OS(=O)(=O)c2ccccc2)C(C)=CC1=O`, for which the inhibition was 10.7%.

In the case of `Cc1cc(/C=N/Nc2ccc([N+](=O)[O-])cn2)c(C)n1-c1ccccc1`, the inhibition is -0.82%.

Consider `COc1ccc(N=c2ssnc2Cl)cc1`, for which the inhibition is 5.49%.

With `CC(=O)Nc1cccc(Oc2ccc([N+](=O)[O-])cc2Cl)c1`, the inhibition was 2.81%.

As to `COc1ccc(-n2cccc2/C=C2/NC(=O)N(c3cccc(Cl)c3)C2=O)cc1`, the inhibition is 1.07%.

Consider `Cc1ccc2c(c1)sc1nc(=O)n(-c3ccc(Cl)cc3)c(=O)n12`, for which the inhibition was 2.07%.

With `C[C@@H]1Cc2c(O)c(O)cc(O)c2C(=O)O1`, the inhibition was -2.99%.

In the case of `Cc1cccc(C)c1-n1cccc1/C=C1\SC(=S)N(c2cccc(C(=O)O)c2)C1=O`, the inhibition was -2.25%.

For `CCCC(=O)Nc1c(C)nn(C(=O)CCC)c1C`, the inhibition is 9.51%.

For `O=C(NCC1(N2CCCCC2)CCCCC1)c1ccc(S(=O)(=O)N2CCCC2)cc1`, the inhibition was 7.41%.

As for `Cc1ccc(NC(=O)CSc2nnc(-c3ccco3)c(-c3ccco3)n2)cc1`, the inhibition is 6.2%.

Take `CC12CCC(C(=O)NC(c3ccccc3)c3ccccc3)(OC1=O)C2(C)C` (stereo not given): the inhibition was 13.4% (active).

Consider `Cc1ccc2nc3c(nc2c1C)C(O)=C3O`, for which the inhibition was 2.69%.

With `Nc1ccc(S(=O)(=O)N2CCCC2)cc1Cl`, the inhibition is 0.44%.

Turning to `CC1(C(=O)OCC(=O)Nc2ccc3ccccc3c2)CC1(Cl)Cl` (stereo not given), the inhibition is 0.98%.

Take `CCOC(=O)N1CCN(C(=O)CN(c2ccc(OCc3ccccc3)cc2)S(C)(=O)=O)CC1`: the inhibition was 4.38%.

As to `COc1cc(CNCCN(C)C)c(Br)cc1OCC(=O)NCc1ccccc1`, the inhibition was -1.96%.

For `COCCCNC(=O)/C(C#N)=C/c1ccc(F)cc1`, the inhibition is -2.31%.

On to `Cc1ccc(-c2ccccc2)n1-c1cccc(C(=O)O)c1`, for which the inhibition was 5.34%.

Turning to `Cc1ccc(N2C(=O)c3ccccc3C2C(=O)c2ccc(C)c(C)c2O)cc1` (stereo not given), the inhibition is -5.61%.

As for `COc1ccc(NC(=O)c2cc3nc(-c4ccccc4)cc(-c4ccccc4)n3n2)c(OC)c1`, the inhibition is 20.8% (active).

On to `Cc1cccc2cc3c(NC(=O)CC(C)C)nn(C)c3nc12`, for which the inhibition is 0.35%.

Turning to `Nc1ccc(Cc2ccc(N)c(C(=O)O)c2)cc1C(=O)O`, the inhibition was 7.1%.

Consider `Cc1cc(N)n(-c2ccc3ccccc3c2)n1`, for which the inhibition is 0.94%.

In the case of `CCC(=O)N1CCc2cc(Br)cc(S(=O)(=O)CCC(=O)N(CC)CC)c21`, the inhibition is -2.77%.

`CCn1c(Cc2ccccc2)nnc1SCc1cccc(C(=O)O)c1`: the inhibition was 1.34%.

Regarding `Cc1ccc(NC(=O)CC2=NC(=O)C(CC(=O)Nc3ccccc3C)S2)cc1` (stereo not given), the inhibition was 0.67%.

Consider `N/C(=N\S(=O)(=O)c1cc(C(F)(F)F)cc(C(F)(F)F)c1)c1cccs1`, for which the inhibition is 13.9% (active).

For the compound `O=C(c1cccs1)N1CCN(c2ncccn2)CC1`, the inhibition is -2.05%.

Consider `O=C(O)c1ccc2c(c1)C(=O)/C(=C\c1ccco1)C2=O`, for which the inhibition is 17.2% (active).

Take `O=C(Nc1ccc(Cl)cc1C(=O)O)c1ccc2c(c1)C(=O)N(Cc1ccco1)C2=O`: the inhibition is 13.9% (active).

`Cc1nc(S/C(=C/c2ccc(-c3ccc(C(=O)O)cc3)o2)C(=O)O)n[nH]1`: the inhibition is 11.3%.

On to `CCCCn1c(SCC(=O)NCc2ccco2)nc2ccc(N3CCOCC3)cc2c1=O`, for which the inhibition was 5.76%.

On to `O=C(NCc1ccco1)c1cccc(-c2nnc(-c3ccccc3)o2)c1`, for which the inhibition was -0.42%.

For the compound `O=C(O)C(Cc1ccccc1)N1C(=O)/C(=C/C=C/c2ccco2)SC1=S` (stereo not given), the inhibition is 26.9% (active).

For `Cn1c(=O)c([N+](=O)[O-])c(NCc2ccc3c(c2)OCO3)c2ccccc21`, the inhibition is 0.57%.

Regarding `COc1ccccc1C(=O)NCc1n[nH]c(=S)n1Cc1ccccc1`, the inhibition was 0.36%.

`COc1cc2c(cc1NC(=O)Cn1cnc3c1c(=O)n(C)c(=O)n3C)oc1ccccc12`: the inhibition is 9.92%.

With `Cc1sc2nc(C3CC3)nc(SCC(=O)N3CC(=O)Nc4ccccc43)c2c1C`, the inhibition is 2.43%.

Turning to `CCOc1ccc(N2C(=O)C3C(c4ccccc4)=NN(c4ccccc4)C3C2=O)cc1` (stereo not given), the inhibition is 4.13%.

`COC(=O)c1ccc2c(=O)sc(N3CCC(C(N)=O)CC3)nc2c1`: the inhibition is -0.93%.

On to `O=C(NC(=S)Nc1cc(S(=O)(=O)N2CCOCC2)ccc1N1CCOCC1)c1ccco1`, for which the inhibition was 1.22%.

In the case of `Cc1ccc(NC(=O)COC(=O)Cn2cnc3ccccc32)c([N+](=O)[O-])c1`, the inhibition is -0.59%.

In the case of `N#Cc1ccc2ccn(CC(=O)NC3CCCCCC3)c2c1`, the inhibition is 6.23%.

For the compound `Cn1cnnc1SCc1cccc(Br)c1`, the inhibition is 2.34%.

With `O=C(O)c1nc2ccccc2nc1C(=O)O`, the inhibition was -0.04%.

Regarding `COc1ccc(NC(=O)N2CCCC2C(=O)NCc2ccc(C)cc2)cc1` (stereo not given), the inhibition was 1.15%.

Regarding `O=C1CSC(=Nc2cccc(Cl)c2Cl)N1Cc1cccnc1`, the inhibition was 1.06%.

With `FC(F)(F)c1ccccc1NC(=S)N1CCN(Cc2ccc3c(c2)OCO3)CC1`, the inhibition was -0.82%.

On to `O=C(COc1ccc(S(=O)(=O)NC2CCCCC2)cc1)N1CCN(c2ccc(F)cc2)CC1`, for which the inhibition was -2.74%.

As to `Cc1oc(/N=C/c2c(O)ccc3ccccc23)c(C#N)c1C`, the inhibition was -4.74%.

Regarding `CCCCC(=O)Nc1ncc(Br)s1`, the inhibition is 0.1%.

Regarding `COc1cccc(Nc2ccccc2C(=O)O)c1`, the inhibition is -2.96%.

Take `CCOC(=O)/C(C#N)=C/Nc1ccccc1OC`: the inhibition was 1.82%.

As to `CC(=O)[C@@H]1[C@@H](C)N(Cc2ccccc2)C(=O)N[C@H]1c1cccc(C(F)(F)F)c1`, the inhibition is 3.76%.

For `CCc1ccc(N(CC(=O)NCc2ccc(F)cc2)C(=O)c2csnn2)cc1`, the inhibition was 1.98%.

Consider `Cc1cc(C)c(C#N)c(SCC(=O)c2ccc(Cl)cc2Cl)n1`, for which the inhibition was 14.2% (active).

Turning to `Nc1c(C(=O)N2CCOCC2)sc(=S)n1-c1ccccc1`, the inhibition is 13.9% (active).

Take `Cc1c(NC(=O)c2ccc(S(=O)(=O)N(C)c3ccccc3)cc2)c(=O)n(-c2ccccc2)n1C`: the inhibition is -6.06%.

As for `O=C(O)CCCCCCCC(=O)O`, the inhibition is -3.59%.

For `CCC(C)(NC(=O)CNC(C)=O)C(=O)NC1CCCCC1` (stereo not given), the inhibition was 17.3% (active).

In the case of `O=S(=O)(c1ccc(OCC(O)CN2CCN(c3ccc(F)cc3)CC2)cc1)N1CCOCC1` (stereo not given), the inhibition was 3.7%.

Regarding `O=C(CSc1nnc(-c2ccncc2)o1)NC1C2CC3CC(C2)CC1C3` (stereo not given), the inhibition is 1.35%.

For `COc1ccc(N2CC(C(=O)Nc3ccc4c(c3)OCO4)CC2=O)cc1` (stereo not given), the inhibition is -2.39%.

Regarding `O=C(CN1N=C(c2ccccc2)CCC1=O)NCCN1CCc2ccccc2C1`, the inhibition was -1.06%.

Consider `Cc1ccc(SCc2cc(=O)[nH]c(N3CCN(C)CC3)n2)cc1`, for which the inhibition is 2.83%.

Take `COc1ccc(C(=O)Cc2ccc(OC)c(OC)c2)cc1`: the inhibition was 0.95%.

Consider `CCOC(=O)C1=C(C)NC(=O)NC1c1c(C)nn(-c2ccccc2)c1Cl` (stereo not given), for which the inhibition was 15.1% (active).
